In paper PMC12136788:
Positions count from the first letter of the chain named. Over roughly 5,800 sequences, “enrichment r” has its median near 0.54; the highest 2% begin near 16. This is one part of a sample in which the highest values are shown more often than they occur.

B1: chr19:7961171:7961272:-|3pUTR|ENSG00000066044|msi1|FALSE|unique (ssRNA)
RNA: GGGAGUUCUACAGUCCGACGAUCGGCGGGAUUCCCGCUUCUGAAACUCCCCCUGGAGUCUCACUCCCACACAUGCCCAUAGCUAGCAUUCAACAGAGAACUCUGUCUUAAGCUUCAACUGUGAAAAUGAUGACGGGCUUGUAGCAACAGAGGAUUGAGCAUCA
B2: chr8:52110837:52113338:-|three_prime_utr|ENSG00000147488|control|control|control (ssRNA)
RNA: GGGAGUUCUACAGUCCGACGAUCCCCCGGAAUGCAAAGCUCUACUGGAAAGUAUCAAACAGGCAGUGAAGGGUAUCCAUGUGUAGGAUCACAGCGCUGCCGGGCAACAGAAGUUACCAACAGCAGUAAACUCCAGAUGGAUCUCAACAGAGGAUUGAGCAUCA
B3: ENSG00000107863:be:win_4051|CDS|ENSG00000107863|bound_else_gene|NA|bound_elsewhere_windowed (ssRNA)
RNA: GGGAGUUCUACAGUCCGACGAUCGUGCAGGAGGAAAGCACAGUAGACUCCCAGCCAGUGCCAAACAUAGAUCAUUUACUCACCAACAUUGGAAGGACAGGAGUCUCCCCAGGAGAUGUAUCAGAUUCAGCUACUAGUGACUCACAACAGAGGAUUGAGCAUCA
B4: ENSG00000107863:be:win_5501|CDS|ENSG00000107863|bound_else_gene|NA|bound_elsewhere_windowed (ssRNA)
RNA: GGGAGUUCUACAGUCCGACGAUCCUGUAAACCGGUUAAAACCAAAAUGCUCAGCCCAGGACCUUUCCAUCUCAGACUGGCUGGCCAGGGAACGCCUACGCACCAGUACCUCUGACCUUAGCAGAGGAGAAAUCGGAGAUCCCCCAACAGAGGAUUGAGCAUCA
B5: chr3:15254852:15254953:-|3pUTR|ENSG00000131370|msi1|FALSE|unique (ssRNA)
RNA: GGGAGUUCUACAGUCCGACGAUCAAACUGUUAAUUCUGUCACAGCCUGUAUAUUUUAGUCAUUUGUAAAUCUCUUCAUACAAUAGUGACUUCUUUUUUGACUGAUACAGUAUCUUAAUUACAAGGUUAUUUUGUACUUGUCUUCAACAGAGGAUUGAGCAUCA
B6: chr1:93361585:93361687:+|3pUTR|ENSG00000117505|unk|FALSE|unique (ssRNA)
RNA: GGGAGUUCUACAGUCCGACGAUCUUUAACUUGUAGUUAUAGUUUACUUAUUGUUUUUAGAAUUACUUUUACAUUUUCCCAACUAGAUGGCCUAGAGUCCAACAUUACCUUUUGAGAUGACAUUAUUGUCUCCAUAAUUGAGUGCAACAGAGGAUUGAGCAUCA
B7: ENSG00000165219:stop:overlap|stop_codon|ENSG00000165219|stop_codon|NA|stop_codon (ssRNA)
RNA: GGGAGUUCUACAGUCCGACGAUCUACCUAUAGGUAAAGAGAAUUUCUCGUAUUGGAGCUUUCUCUUAAAUCUAAUAUUUCAUUAGCCUUUGUUAUUGCUGAGUGUUUUGGAACAUAUGUUUAAGUACUUGGGAAAGUCUUUCUCAACAGAGGAUUGAGCAUCA
B8: chr1:93361585:93361687:+|3pUTR|ENSG00000117505|unk|total|mutant (ssRNA)
RNA: B6 RNA with U33C, A34C, U39C, A40C, U57C, A58C, U83C, A84C, U92C, A93C
B9: chr7:123541454:123541562:-|3pUTR|ENSG00000128609|unk|FALSE|unique (ssRNA)
RNA: GGGAGUUCUACAGUCCGACGAUCUCCAUAGUGUCAUUUUAUUUUAGUCAUUAUUGAAUUAUACCAUUUACUCUGUUUUCUUAUAGUCUUAAUUUUAUUAUAUUUUGUUGUUACUGUAUUAUAUUUGAAAACCUUCAAAUUAGACAACAGAGGAUUGAGCAUCA
B10: chr5:113594843:113594944:+|3pUTR|ENSG00000047188|msi1|total|mutant (ssRNA)
RNA: GGGAGUUCUACAGUCCGACGAUCCAACAUAAAAUCUUGAGAACCUUCUACUUUCUCUGGGAAAGCAUUAUACCGUGGUGCAUCCGUUCCGAAAGUCAGCUAUGAUUUUGCCUACCGUUCCCGUUAUCCGCUUUGGGGUUUUCUCAACAGAGGAUUGAGCAUCA
B11: chr2:216672374:216672548:-|3pUTR|ENSG00000115461|msi1|total|mutant (ssRNA)
RNA: GGGAGUUCUACAGUCCGACGAUCUUUUUCUUUUUUUUUUUGAAGACAGCAAUAACCACAGUACAUAUUACUGCCGUUCUCUACCGUUUUACAUACAUUCAUACCAUAACUCUGUUCUCUCCUCUUUUUUGUUUUCAACUUUAACAACAGAGGAUUGAGCAUCA
B12: chr10:30313878:30313980:-|CDS|ENSG00000107951|unk|FALSE|unique (ssRNA)
RNA: GGGAGUUCUACAGUCCGACGAUCUGUUUUUAUAUUUAAGCCCUUCAUGUACUUACUCAUUUUUUCUUCUGUGUAAUAAUCUAUAGGGAAGGGAGCAAAACAAACCUGAUUCUUCUCCUCUGUACAUUCAGAAUCCAUUUGAAACAACAGAGGAUUGAGCAUCA

Target: MSI1 full-length (mouse, UniProt Q61474 1-362)
Sequence (Q61474 whole entry): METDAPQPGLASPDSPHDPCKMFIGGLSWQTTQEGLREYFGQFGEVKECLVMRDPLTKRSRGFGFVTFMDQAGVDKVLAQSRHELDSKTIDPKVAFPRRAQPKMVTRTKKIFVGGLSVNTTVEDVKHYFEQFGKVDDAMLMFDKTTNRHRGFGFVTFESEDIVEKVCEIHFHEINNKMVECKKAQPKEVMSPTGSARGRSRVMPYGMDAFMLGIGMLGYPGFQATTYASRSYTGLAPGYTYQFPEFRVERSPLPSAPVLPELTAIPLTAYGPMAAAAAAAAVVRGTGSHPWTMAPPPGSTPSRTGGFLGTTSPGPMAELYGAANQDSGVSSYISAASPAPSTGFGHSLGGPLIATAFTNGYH
Assay: nsRBNS (natural sequence RNA bind-n-seq); RBNS binding buffer (assumed for nsRBNS): 25 mM Tris pH 7.5, 150 mM KCl, 3 mM MgCl2, 0.01% Triton X-100, 500 ug/ml BSA, 20 U/ml SUPERase-In, 4 C; UNK is unkempt and MSI1 is Musashi-1; names of the RNAs are library labels; protein concentration not given here; high values mean tight binding

First: B1
Second: B2
The binding signal of the first is lower: 0.313 enrichment R for the first, 0.319 enrichment R for the second.

Going from B3 to B4, the binding signal falls from 1.93 enrichment R to 0.497 enrichment R.

Going from B5 to B6, the binding signal rises from 0.848 enrichment R to 56.8 enrichment R.

Going from B7 to B8, the binding signal rises from 1.03 enrichment R to 1.55 enrichment R.

Going from B9 to B10, the binding signal falls from 42.9 enrichment R to 0.394 enrichment R.

Compared with B11, B12 is lower in binding signal: 7.36 enrichment R for the first, 1.04 enrichment R for the second.
